Reference: the supplement of paper PMC10849652
About 7,900 targets were measured; listed, in parts, are those with a hit and a random draw of the rest. About 0.6% of all pairs of compound and target were hits.

How the values were obtained:
Test in all cases: log2 fold change, soluble protein after heating vs DMSO (PISA); higher = thermal stabilisation; K562 cells, 10 uM, 30 min; active = over 0.2 and 3.5 SD of the protein, either way, in both replicates (recomputed)
IRAK-1-4 Inhibitor I = compound: C1COCCN1CCN2C3=CC=CC=C3N=C2NC(=O)C4=CC(=CC=C4)[N+](=O)[O-] [IRAK-1-4 Inhibitor I]
Outline: (§1)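 K562 cells (2×10^6 cells/mL) were treated with 10 μM compound for 30 min, and aliquots were heated for 3 min over 48°C-58°C. Pooled aliquots were extracted in PBS with 0.5% NP-40 at 4°C, and the supernatant after 21,000xg for 90 min was measured by TMTpro 16plex LC-MS/MS with channel sums equalised. Reported thermal stability, relative to control samples and from duplicates, is a log2 fold change.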

ibrutinib = compound: C=CC(=O)N1CCC[C@@H](n2nc(-c3ccc(Oc4ccccc4)cc3)c3c(N)ncnc32)C1 [ibrutinib]
Outline: as §1

[1] = compound: CC(=O)c1cnc2ccc(-c3cc(Cl)c(O)c(Cl)c3)nc2c1N[C@H]1CC[C@H](CN(C)C)CC1
Outline: as §1

ralimetinib = compound: CC(C)(C)Cn1c(N)nc2ccc(-c3[nH]c(C(C)(C)C)nc3-c3ccc(F)cc3)nc21 [ralimetinib]
Outline: as §1

[2] = compound: CC(C)(O)CC(=O)NCCn1ccc2ncnc(Nc3ccc(Oc4cccc(C(F)(F)F)c4)c(Cl)c3)c21
Outline: as §1

[3] = compound: CC(C)C1=C2N=C(C=C(N2N=C1)NCC3=CC=CC=C3)NCCCCCCN
Outline: as §1

[4] = compound: CC(C)C[C@@H](C=O)NC(=O)[C@H](CC(C)C)NC(=O)[C@H](CC(C)C)NC(=O)OCc1ccccc1
Outline: as §1

pinometostat = compound: CC(C)N(C[C@H]1O[C@@H](n2cnc3c(N)ncnc32)[C@H](O)[C@@H]1O)[C@H]1C[C@@H](CCc2nc3cc(C(C)(C)C)ccc3[nH]2)C1 [pinometostat]
Outline: as §1

[5] = compound: CC1=C(C(CC(=O)N1)C2=CC=C(C=C2)C(F)(F)F)C(=O)NC3=C(C=C4C(=C3)C=NN4)F
Outline: as §1

[6] = compound: CC1=C(C2=C(C=C1)C(=O)C3=CC=CC=C3N2CCCN)C
Outline: as §1

[7] = compound: CC1=C(C=C(C=C1)NC(=O)C2=CC(=CC=C2)C(C)(C)C#N)NC3=CC4=C(C=C3)N=CN(C4=O)C
Outline: as §1

[8] = compound: CC1=C(C=C(C=C1)NC(=O)C2=CC(=CC=C2)N(C)C)NC(=O)C3=CC=C(C=C3)O
Outline: as §1

[9] = compound: CC1=CC=C(C=C1)SC2=C3C=C(SC3=CN=C2)C(=O)N
Outline: as §1

[10] = compound: CC1=NC(=CC=C1)C2=C(N=C(N2)C(C)(C)C)C3=CC4=NC=CN=C4C=C3
Outline: as §1

Nexturastat A = compound: CCCCN(Cc1ccc(C(=O)NO)cc1)C(=O)Nc1ccccc1 [Nexturastat A]
Outline: as §1

vemurafenib = compound: CCCS(=O)(=O)Nc1ccc(F)c(C(=O)c2c[nH]c3ncc(-c4ccc(Cl)cc4)cc23)c1F [vemurafenib]
Outline: as §1

[11] = compound: CCCS(=O)(=O)Nc1ccc(F)c(C(=O)c2c[nH]c3ncc(Cl)cc23)c1F
Outline: as §1

[12] = compound: CCCc1cc(C)[nH]c(=O)c1CNC(=O)c1cc(-c2ccnc(N3CCN(C)CC3)c2)cc2c1cnn2C(C)C
Outline: as §1

givinostat = compound: CCN(CC)Cc1ccc2cc(COC(=O)Nc3ccc(C(=O)NO)cc3)ccc2c1 [givinostat]
Outline: as §1

barasertib = compound: CCN(CCCOc1ccc2c(Nc3cc(CC(=O)Nc4cccc(F)c4)[nH]n3)ncnc2c1)CCOP(=O)(O)O [barasertib]
Outline: as §1

Measured: log2 fold change

ABCB6 (UniProt Q9NP58)
UniProt Q9NP58, sequence (Q9NP58 whole entry, looked up): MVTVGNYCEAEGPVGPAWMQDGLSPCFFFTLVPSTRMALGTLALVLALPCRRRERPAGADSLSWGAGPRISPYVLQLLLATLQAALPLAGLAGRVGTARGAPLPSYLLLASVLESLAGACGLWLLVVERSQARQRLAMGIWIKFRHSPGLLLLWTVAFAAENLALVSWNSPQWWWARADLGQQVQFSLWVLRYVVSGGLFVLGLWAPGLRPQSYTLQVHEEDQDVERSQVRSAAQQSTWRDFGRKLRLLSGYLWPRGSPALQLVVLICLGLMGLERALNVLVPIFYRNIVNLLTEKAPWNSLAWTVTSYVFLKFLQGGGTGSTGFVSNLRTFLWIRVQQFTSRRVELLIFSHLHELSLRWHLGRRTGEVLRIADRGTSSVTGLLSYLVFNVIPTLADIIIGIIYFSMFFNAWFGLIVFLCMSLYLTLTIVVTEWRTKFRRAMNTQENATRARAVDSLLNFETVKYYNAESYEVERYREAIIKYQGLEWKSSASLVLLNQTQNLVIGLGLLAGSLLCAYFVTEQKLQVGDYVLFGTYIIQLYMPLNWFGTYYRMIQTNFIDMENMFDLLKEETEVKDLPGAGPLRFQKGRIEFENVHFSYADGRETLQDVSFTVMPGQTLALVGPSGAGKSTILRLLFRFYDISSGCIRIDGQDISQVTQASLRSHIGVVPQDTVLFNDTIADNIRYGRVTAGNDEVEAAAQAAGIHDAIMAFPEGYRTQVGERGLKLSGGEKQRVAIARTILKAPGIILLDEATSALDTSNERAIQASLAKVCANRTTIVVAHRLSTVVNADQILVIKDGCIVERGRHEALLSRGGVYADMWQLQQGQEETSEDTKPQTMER
inactive: IRAK-1-4 Inhibitor I -0.018 | ibrutinib 0.003 | [1] 0.021 | ralimetinib 0.051 | [2] -0.073 | [4] -0.007 | pinometostat 0.037 | [5] -0.058 | [6] 0.065 | [7] 0.085 | [8] -0.084 | [9] 0.019 | [10] 0.019 | Nexturastat A 0.001 | vemurafenib 0.073 | [11] -0.022 | [12] -0.041 | givinostat -0.002 | barasertib 0.008
active: [3] -0.489

ATR (UniProt Q13535)
inactive: IRAK-1-4 Inhibitor I 0.093 | ibrutinib 0.031 | [1] 0.021 | ralimetinib -0.03 | [2] -0.077 | [3] 0.046 | [4] 0.037 | pinometostat 0.101 | [5] 0.002 | [6] 0.109 | [7] -0.012 | [8] -0.022 | [9] 0.013 | [10] -0.126 | Nexturastat A 0.005 | vemurafenib 0.035 | [11] -0.001 | [12] 0.015 | givinostat 0.039 | barasertib 0.037

AKR1C2 (UniProt P52895)
UniProt P52895, sequence (P52895 whole entry, looked up): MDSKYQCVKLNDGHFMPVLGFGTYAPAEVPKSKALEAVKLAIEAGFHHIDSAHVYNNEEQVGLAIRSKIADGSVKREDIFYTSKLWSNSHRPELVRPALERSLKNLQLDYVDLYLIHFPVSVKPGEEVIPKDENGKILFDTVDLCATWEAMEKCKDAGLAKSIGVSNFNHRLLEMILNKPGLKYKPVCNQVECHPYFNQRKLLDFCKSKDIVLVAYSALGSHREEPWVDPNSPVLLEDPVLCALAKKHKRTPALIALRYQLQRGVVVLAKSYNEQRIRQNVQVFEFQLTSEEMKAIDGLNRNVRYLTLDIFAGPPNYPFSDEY
inactive: IRAK-1-4 Inhibitor I -0.218 | ibrutinib 0.006 | [1] -0.043 | ralimetinib -0.015 | [2] 0.099 | [3] -0.16 | [4] -0.043 | pinometostat 0.049 | [5] 0.008 | [6] -0.063 | [7] -0.153 | [8] -0.222 | [9] -0.166 | [10] -0.077 | Nexturastat A 0.205 | vemurafenib -0.046 | [11] -0.179 | [12] 0.024 | givinostat 0.159 | barasertib -0.018

AKAP8L (UniProt Q9ULX6)
inactive: IRAK-1-4 Inhibitor I -0.076 | ibrutinib -0.001 | [1] -0.128 | ralimetinib 0.091 | [2] -0.091 | [3] -0.299 | [4] 0.106 | pinometostat -0.018 | [5] 0.024 | [6] -0.34 | [7] -0.124 | [8] -0.007 | [9] -0.092 | [10] 0.005 | Nexturastat A 0.054 | vemurafenib 0.069 | [11] 0.067 | [12] 0.02 | givinostat 0.004 | barasertib 0.047

ACSL5 isoform 3 (UniProt Q9ULC5)
UniProt Q9ULC5, sequence (Q9ULC5 whole entry, looked up): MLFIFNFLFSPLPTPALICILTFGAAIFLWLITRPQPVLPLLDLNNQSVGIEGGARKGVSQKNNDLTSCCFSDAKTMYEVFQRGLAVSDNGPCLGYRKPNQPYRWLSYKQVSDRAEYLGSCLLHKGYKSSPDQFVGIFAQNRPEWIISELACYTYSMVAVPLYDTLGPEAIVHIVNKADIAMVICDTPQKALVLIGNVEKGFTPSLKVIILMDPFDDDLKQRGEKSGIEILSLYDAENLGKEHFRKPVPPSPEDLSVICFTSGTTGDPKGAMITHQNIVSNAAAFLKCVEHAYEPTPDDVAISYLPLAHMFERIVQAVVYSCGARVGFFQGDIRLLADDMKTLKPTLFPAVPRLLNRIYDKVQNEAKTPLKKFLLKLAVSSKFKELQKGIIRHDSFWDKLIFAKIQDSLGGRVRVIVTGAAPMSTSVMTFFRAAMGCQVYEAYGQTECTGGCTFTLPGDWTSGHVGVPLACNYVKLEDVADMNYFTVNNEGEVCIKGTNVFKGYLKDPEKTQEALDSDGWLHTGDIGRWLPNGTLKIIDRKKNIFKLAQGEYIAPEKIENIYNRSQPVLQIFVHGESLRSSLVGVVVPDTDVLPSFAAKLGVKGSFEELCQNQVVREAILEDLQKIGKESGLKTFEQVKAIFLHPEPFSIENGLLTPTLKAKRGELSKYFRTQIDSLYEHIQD
active: [3] -0.354
inactive: IRAK-1-4 Inhibitor I 0.02 | ibrutinib 0.03 | [1] -0.017 | ralimetinib -0.03 | [2] 0.014 | [4] -0.001 | pinometostat 0.095 | [5] 0.049 | [6] 0.088 | [7] 0.106 | [8] 0.061 | [9] -0.025 | [10] 0.088 | Nexturastat A -0.009 | vemurafenib 0.001 | [11] 0.083 | [12] -0.019 | givinostat -0.023 | barasertib 0.013

ALG3 (UniProt Q92685)
UniProt Q92685, sequence (Q92685 whole entry, looked up): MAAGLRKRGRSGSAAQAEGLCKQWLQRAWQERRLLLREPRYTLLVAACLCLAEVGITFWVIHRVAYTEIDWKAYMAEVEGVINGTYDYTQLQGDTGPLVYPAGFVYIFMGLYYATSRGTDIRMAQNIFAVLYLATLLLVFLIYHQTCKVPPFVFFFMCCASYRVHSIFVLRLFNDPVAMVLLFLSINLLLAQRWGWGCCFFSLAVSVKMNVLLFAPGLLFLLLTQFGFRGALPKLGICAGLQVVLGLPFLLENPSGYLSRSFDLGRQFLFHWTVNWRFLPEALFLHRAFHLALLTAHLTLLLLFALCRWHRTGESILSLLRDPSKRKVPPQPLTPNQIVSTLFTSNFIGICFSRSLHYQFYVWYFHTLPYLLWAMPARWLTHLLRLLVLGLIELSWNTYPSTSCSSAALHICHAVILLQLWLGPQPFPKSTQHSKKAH
inactive: IRAK-1-4 Inhibitor I -0.081 | ibrutinib -0.022 | [1] -0.08 | ralimetinib -0.08 | [2] -0.034 | [3] -0.267 | [4] -0.038 | pinometostat -0.075 | [5] -0.037 | [6] -0.045 | [7] 0.108 | [8] 0.002 | [9] 0.113 | Nexturastat A 0.008 | vemurafenib -0.076 | [11] 0.123 | [12] -0.079 | givinostat -0.09 | barasertib 0
active: [10] 0.376

BPHL (UniProt Q86WA6)
inactive: IRAK-1-4 Inhibitor I 0.009 | ibrutinib -0.062 | [1] -0.034 | ralimetinib -0.045 | [2] -0.023 | [3] 0.123 | [4] 0.071 | pinometostat 0.061 | [5] 0.016 | [6] -0.244 | [7] -0.037 | [8] -0.031 | [9] -0.058 | [10] 0.017 | Nexturastat A -0.205 | vemurafenib 0.004 | [11] -0.062 | [12] 0.057 | givinostat 0.023 | barasertib -0.006

ADRM1 (UniProt Q16186)
inactive: IRAK-1-4 Inhibitor I -0.096 | ibrutinib -0.111 | [1] 0.033 | ralimetinib 0.065 | [2] -0.077 | [3] -0.005 | [4] -0.064 | pinometostat 0.015 | [5] -0.022 | [6] 0.04 | [7] 0.067 | [8] 0.009 | [9] -0.013 | [10] 0.024 | Nexturastat A 0.104 | vemurafenib -0.022 | [11] -0.028 | [12] 0.01 | givinostat 0.034 | barasertib -0.021

ACADVL isoform 3 (UniProt P49748)
UniProt P49748, sequence (P49748 whole entry, looked up): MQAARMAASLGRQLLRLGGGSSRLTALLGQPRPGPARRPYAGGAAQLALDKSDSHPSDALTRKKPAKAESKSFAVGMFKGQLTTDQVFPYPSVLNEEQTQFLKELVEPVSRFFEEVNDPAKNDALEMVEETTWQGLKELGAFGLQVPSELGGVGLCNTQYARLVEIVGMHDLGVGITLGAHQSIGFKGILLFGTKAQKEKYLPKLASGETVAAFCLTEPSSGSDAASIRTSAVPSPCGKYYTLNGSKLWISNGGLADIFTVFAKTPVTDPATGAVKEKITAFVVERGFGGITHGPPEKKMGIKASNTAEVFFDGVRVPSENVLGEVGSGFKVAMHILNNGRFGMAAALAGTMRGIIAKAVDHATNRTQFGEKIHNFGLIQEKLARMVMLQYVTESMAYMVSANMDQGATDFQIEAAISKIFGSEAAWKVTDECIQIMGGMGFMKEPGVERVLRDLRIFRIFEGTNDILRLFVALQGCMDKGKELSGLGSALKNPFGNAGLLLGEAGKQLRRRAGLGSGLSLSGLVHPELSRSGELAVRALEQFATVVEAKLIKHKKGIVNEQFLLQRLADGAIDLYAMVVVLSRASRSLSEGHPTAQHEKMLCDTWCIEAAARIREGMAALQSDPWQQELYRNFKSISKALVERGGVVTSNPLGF
inactive: IRAK-1-4 Inhibitor I 0.038 | ibrutinib -0.002 | [1] 0.005 | ralimetinib -0.015 | [2] -0.016 | [3] -0.013 | [4] -0.025 | pinometostat -0.067 | [5] -0.032 | [6] 0.002 | [7] -0.004 | [8] 0.01 | [9] 0.024 | [10] -0.002 | Nexturastat A -0.073 | vemurafenib -0.009 | [11] 0.01 | [12] -0.002 | givinostat 0.026 | barasertib 0.006

ATP11A (UniProt P98196)
UniProt P98196, sequence (P98196 whole entry, looked up): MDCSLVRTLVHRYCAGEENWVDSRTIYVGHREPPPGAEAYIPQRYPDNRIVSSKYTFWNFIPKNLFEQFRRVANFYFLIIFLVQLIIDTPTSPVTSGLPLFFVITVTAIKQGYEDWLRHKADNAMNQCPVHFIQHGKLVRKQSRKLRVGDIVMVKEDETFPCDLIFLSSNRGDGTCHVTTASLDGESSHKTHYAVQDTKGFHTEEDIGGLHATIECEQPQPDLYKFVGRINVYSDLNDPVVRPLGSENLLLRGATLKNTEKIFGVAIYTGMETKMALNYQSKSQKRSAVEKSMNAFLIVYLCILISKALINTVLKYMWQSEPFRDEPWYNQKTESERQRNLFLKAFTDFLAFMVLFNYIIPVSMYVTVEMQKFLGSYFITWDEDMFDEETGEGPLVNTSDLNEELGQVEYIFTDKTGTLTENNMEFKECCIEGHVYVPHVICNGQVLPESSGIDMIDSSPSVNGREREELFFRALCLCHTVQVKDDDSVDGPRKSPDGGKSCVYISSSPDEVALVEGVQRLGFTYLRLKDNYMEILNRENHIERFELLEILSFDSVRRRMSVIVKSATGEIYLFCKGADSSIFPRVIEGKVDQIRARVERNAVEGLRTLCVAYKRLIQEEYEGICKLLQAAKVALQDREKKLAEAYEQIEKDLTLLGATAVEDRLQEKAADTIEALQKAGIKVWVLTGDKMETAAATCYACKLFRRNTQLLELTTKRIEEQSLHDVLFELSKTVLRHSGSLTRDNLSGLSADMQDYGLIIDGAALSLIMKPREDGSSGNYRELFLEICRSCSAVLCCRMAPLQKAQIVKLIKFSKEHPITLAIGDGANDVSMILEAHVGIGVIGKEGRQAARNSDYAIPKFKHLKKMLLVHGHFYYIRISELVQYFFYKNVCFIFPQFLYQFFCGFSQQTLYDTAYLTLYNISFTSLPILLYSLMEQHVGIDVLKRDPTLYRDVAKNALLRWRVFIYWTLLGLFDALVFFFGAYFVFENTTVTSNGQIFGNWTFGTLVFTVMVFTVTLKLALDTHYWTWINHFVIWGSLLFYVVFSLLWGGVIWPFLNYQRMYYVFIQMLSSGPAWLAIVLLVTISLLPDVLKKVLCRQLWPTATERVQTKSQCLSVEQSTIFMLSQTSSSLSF
inactive: IRAK-1-4 Inhibitor I -0.003 | ibrutinib 0.007 | [1] 0.018 | ralimetinib 0 | [2] -0.026 | [3] 0.073 | [4] 0.052 | pinometostat 0.004 | [5] 0.05 | [6] 0.036 | [7] -0.033 | [8] -0.022 | [9] -0.039 | [10] -0.007 | Nexturastat A -0.005 | vemurafenib 0.032 | [11] -0.027 | [12] -0.035 | givinostat -0.007 | barasertib -0.033

AAMP (UniProt Q13685)
inactive: IRAK-1-4 Inhibitor I 0.007 | ibrutinib 0.023 | [1] 0.064 | ralimetinib 0.031 | [2] 0.04 | [3] -0.051 | [4] -0.02 | pinometostat 0.007 | [5] 0 | [7] 0 | [8] -0.006 | [9] -0.028 | [10] -0.04 | Nexturastat A 0.012 | vemurafenib -0.018 | [11] 0.018 | [12] -0.041 | givinostat 0.033 | barasertib -0.006
active: [6] 0.225

AGO1 (UniProt Q9UL18)
inactive: IRAK-1-4 Inhibitor I 0.02 | ibrutinib 0.05 | [1] 0.019 | ralimetinib -0.023 | [2] -0.001 | [3] -0.01 | [4] 0.07 | pinometostat 0.061 | [5] 0.144 | [6] 0.076 | [7] -0.213 | [8] -0.021 | [9] -0.025 | [10] 0.193 | Nexturastat A 0.084 | vemurafenib -0.023 | [11] -0.006 | [12] -0.111 | givinostat 0.071 | barasertib -0.064

ASH2L (UniProt Q9UBL3)
inactive: IRAK-1-4 Inhibitor I -0.022 | ibrutinib -0.048 | [1] -0.046 | ralimetinib 0.004 | [2] -0.018 | [3] 0.016 | [4] -0.004 | pinometostat -0.013 | [5] -0.013 | [6] -0.044 | [7] 0.018 | [8] -0.047 | [9] 0.003 | [10] 0.01 | Nexturastat A -0.003 | vemurafenib 0.057 | [11] 0.071 | [12] -0.022 | givinostat 0.031 | barasertib 0.007

ATOX1 (UniProt O00244)
UniProt O00244, sequence (O00244 whole entry, looked up): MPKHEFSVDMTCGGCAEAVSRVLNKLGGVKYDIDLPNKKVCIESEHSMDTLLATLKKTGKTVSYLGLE
inactive: IRAK-1-4 Inhibitor I 0.018 | ibrutinib 0.01 | [1] 0.154 | ralimetinib 0.23 | [2] -0.005 | [3] 0.109 | [4] -0.198 | pinometostat -0.153 | [5] -0.004 | [6] 0.099 | [7] 0.056 | [8] -0.065 | [9] 0.275 | [10] 0.239 | Nexturastat A -0.037 | vemurafenib 0.054 | [11] 0.372 | [12] 0.28 | givinostat -0.072 | barasertib -0.025

ADPRHL2 (UniProt Q9NX46)
UniProt Q9NX46, sequence (Q9NX46 whole entry, looked up): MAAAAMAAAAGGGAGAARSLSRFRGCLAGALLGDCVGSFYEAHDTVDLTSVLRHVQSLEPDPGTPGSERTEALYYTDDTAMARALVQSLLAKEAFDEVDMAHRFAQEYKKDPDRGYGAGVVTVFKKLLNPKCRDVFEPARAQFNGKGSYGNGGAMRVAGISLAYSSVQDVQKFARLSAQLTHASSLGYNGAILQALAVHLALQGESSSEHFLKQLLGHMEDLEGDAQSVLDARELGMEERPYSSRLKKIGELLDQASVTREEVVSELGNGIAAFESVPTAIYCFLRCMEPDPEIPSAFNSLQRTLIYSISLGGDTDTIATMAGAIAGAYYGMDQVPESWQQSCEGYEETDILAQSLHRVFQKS
inactive: IRAK-1-4 Inhibitor I 0 | ibrutinib -0.021 | [1] -0.025 | ralimetinib -0.021 | [2] -0.088 | [3] 0.08 | [4] -0.038 | pinometostat -0.015 | [5] -0.126 | [6] -0.002 | [7] 0.022 | [8] -0.06 | [9] 0.007 | [10] 0.111 | Nexturastat A -0.077 | vemurafenib 0.126 | [11] 0.076 | [12] -0.003 | givinostat 0.004 | barasertib 0.043

BYSL (UniProt Q13895)
UniProt Q13895, sequence (Q13895 whole entry, looked up): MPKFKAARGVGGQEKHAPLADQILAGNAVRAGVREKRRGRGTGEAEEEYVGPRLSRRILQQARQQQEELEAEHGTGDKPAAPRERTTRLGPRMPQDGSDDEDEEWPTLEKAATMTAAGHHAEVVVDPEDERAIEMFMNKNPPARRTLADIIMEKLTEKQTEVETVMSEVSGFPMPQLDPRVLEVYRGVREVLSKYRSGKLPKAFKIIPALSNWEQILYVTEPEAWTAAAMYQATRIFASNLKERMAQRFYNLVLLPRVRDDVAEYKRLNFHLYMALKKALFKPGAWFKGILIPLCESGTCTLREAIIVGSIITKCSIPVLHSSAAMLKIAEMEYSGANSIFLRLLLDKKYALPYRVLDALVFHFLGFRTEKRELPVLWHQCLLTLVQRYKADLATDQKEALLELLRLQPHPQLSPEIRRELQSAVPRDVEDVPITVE
inactive: IRAK-1-4 Inhibitor I -0.115 | ibrutinib -0.054 | [1] 0.043 | ralimetinib 0.051 | [2] -0.11 | [3] -0.109 | [4] 0.092 | pinometostat 0.118 | [5] -0.007 | [7] 0.04 | [8] -0.042 | [9] -0.01 | [10] 0.016 | Nexturastat A 0.14 | vemurafenib 0.079 | [11] 0.032 | [12] -0.024 | givinostat 0.167 | barasertib 0.014
active: [6] -0.495
